Holding throughout (assay): DAPPL (digital affinity profiling via proximity ligation, sequencing); 10 mM Tris-HCl pH 7.5, 50 mM NaCl, 1 mM DTT, 4% glycerol, room temperature, 30 min; GST-TFs on glutathione beads, 16-mer random dsDNA library, 0.1% formaldehyde crosslink after washing; high values mean tight binding
Common to all, as to details: protein: recombinant; tags: N-terminal GST; dsDNA, one strand shown

One assay concerns the target T1, ERF (Homo sapiens, UniProt P50548 1-548).
T1 sequence: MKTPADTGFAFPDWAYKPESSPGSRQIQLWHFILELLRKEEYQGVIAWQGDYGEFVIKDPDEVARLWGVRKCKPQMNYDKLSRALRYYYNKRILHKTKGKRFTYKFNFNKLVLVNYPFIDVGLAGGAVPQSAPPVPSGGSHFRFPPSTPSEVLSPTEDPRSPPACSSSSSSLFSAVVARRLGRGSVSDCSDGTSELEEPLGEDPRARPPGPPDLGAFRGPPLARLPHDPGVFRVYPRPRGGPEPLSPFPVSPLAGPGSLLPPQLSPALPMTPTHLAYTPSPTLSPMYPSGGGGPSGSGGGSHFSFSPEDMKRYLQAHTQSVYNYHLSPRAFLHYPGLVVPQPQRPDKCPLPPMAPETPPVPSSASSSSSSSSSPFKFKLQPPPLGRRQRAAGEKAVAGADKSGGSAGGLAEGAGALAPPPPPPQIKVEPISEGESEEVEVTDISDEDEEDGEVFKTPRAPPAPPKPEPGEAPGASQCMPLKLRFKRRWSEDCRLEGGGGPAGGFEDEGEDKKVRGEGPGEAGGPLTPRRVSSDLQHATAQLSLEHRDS
Put shortly: (§1)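 Each value of binding signal is a hexamer's read frequency for a factor divided by the same hexamer's frequency in the tag-only sample. Barcoded, bead-captured GST fusions of human transcription factors made in yeast were pooled with that sample and incubated with 200 nmole of a random double-stranded 16-mer DNA library in Tris/NaCl/DTT/glycerol buffer at room temperature for 30 min. Washing, 0.1% formaldehyde crosslinking, proximity ligation, PCR and Illumina NextSeq500 sequencing followed.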

A further assay has as its target T2, ETV3L (Homo sapiens, UniProt Q6ZN32 1-361).
T2 sequence: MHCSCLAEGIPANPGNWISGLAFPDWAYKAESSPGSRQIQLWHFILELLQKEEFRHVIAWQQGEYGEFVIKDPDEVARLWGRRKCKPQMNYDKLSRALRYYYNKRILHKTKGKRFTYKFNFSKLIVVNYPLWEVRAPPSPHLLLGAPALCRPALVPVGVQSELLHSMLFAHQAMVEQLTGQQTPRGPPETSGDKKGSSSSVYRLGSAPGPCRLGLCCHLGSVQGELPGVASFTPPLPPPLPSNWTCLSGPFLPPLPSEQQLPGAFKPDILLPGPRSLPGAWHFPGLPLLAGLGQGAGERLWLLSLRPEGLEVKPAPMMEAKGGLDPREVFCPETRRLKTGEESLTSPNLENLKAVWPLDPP
Put shortly:
as §1

The next assay deals with T3, ETS2 (Homo sapiens, UniProt P15036 1-469).
T3 sequence: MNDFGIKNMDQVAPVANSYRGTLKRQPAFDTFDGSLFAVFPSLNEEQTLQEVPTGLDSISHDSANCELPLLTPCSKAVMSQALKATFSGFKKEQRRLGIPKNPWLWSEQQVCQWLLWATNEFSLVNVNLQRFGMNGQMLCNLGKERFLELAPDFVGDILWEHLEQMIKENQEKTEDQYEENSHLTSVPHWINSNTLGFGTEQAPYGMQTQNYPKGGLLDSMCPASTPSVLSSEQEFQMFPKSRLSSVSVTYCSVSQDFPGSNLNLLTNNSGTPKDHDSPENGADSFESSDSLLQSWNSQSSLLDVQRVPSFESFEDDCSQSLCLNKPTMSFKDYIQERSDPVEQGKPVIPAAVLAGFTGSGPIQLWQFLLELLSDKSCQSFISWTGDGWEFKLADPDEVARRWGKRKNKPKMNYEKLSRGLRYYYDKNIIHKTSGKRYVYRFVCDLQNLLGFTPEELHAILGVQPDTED
The essentials: as §1

A further assay concerns the target T4, SPDEF (Homo sapiens, UniProt O95238 1-335).
T4 sequence: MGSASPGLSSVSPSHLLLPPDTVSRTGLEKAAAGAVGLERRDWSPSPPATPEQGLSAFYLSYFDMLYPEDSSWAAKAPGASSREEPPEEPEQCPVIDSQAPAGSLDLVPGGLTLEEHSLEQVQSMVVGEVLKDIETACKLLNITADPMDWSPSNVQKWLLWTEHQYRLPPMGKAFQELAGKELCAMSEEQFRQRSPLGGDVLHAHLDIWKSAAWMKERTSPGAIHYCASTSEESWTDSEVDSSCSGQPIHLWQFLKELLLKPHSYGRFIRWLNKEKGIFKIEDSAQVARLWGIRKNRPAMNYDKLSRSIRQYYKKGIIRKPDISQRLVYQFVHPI
The essentials:
as §1

The target of the next assay is T5, ETV7 (Homo sapiens, UniProt Q9Y603 1-341).
T5 sequence: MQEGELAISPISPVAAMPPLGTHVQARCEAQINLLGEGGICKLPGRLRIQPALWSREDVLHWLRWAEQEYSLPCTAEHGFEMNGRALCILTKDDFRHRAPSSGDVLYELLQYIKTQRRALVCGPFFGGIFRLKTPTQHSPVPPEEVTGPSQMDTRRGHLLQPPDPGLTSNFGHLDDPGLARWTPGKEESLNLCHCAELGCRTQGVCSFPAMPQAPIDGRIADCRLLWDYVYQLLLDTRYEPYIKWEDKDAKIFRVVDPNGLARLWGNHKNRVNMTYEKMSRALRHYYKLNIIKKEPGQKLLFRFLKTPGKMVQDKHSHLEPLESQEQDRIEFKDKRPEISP
Put shortly: as §1

The next assay concerns the target T6, ELF5 (Homo sapiens, UniProt Q9UKW6-2 1-255).
T6 sequence: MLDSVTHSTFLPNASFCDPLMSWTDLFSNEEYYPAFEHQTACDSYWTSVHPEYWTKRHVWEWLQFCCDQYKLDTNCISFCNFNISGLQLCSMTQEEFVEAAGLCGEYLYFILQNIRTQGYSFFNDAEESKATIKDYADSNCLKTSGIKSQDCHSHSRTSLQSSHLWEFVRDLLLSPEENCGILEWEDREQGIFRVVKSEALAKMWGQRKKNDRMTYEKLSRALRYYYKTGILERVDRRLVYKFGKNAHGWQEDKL
Put shortly:
as §1

Another assay addresses T7, ETV3 (Homo sapiens, UniProt P41162-2 1-143).
T7 sequence: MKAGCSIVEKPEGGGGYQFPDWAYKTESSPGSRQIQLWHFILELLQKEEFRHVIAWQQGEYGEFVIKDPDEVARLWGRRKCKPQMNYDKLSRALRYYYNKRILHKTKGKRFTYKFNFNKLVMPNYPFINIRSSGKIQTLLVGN
Put shortly: as §1

For the next assay, the target named is ETV6 (Homo sapiens, UniProt P41212 1-452). Put shortly: as §1

Results on nine sequences are retold here after PMC7862700, “An all-to-all approach to the identification of sequence-specific readers for epigenetic DNA modifications on cytosine”.

ETV6, sequence (P41212 whole entry): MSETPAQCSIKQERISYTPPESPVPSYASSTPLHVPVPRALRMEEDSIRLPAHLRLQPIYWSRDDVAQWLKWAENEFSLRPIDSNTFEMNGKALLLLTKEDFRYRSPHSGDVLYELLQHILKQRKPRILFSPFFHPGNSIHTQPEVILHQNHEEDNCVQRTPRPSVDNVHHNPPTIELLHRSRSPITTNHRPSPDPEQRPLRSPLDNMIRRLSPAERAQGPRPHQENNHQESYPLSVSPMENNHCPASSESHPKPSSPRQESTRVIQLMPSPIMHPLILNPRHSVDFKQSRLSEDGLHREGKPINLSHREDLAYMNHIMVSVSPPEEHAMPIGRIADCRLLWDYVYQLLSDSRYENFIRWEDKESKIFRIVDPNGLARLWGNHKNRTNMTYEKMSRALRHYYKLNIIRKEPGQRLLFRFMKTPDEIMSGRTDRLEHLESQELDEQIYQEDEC

With ACCCTC, the binding signal with ERF was 1.19 fold enrichment (6-mer frequency, TF over GST control); in the assay with ETV3L it was 1.08 fold enrichment (6-mer frequency, TF over GST control); in the assay with ETS2 it was 1.19 fold enrichment (6-mer frequency, TF over GST control); with SPDEF it was 1.11 fold enrichment (6-mer frequency, TF over GST control); with ETV7 it was 1.13 fold enrichment (6-mer frequency, TF over GST control); with ELF5, 1.06 fold enrichment (6-mer frequency, TF over GST control). Besides, the binding signal with ETV3 was 1.16 fold enrichment (6-mer frequency, TF over GST control); with ETV6 it was 1.12 fold enrichment (6-mer frequency, TF over GST control).

Consider CCCCTG, for which the binding signal is 1.39 fold enrichment (6-mer frequency, TF over GST control) in the assay with ERF; 1.13 fold enrichment (6-mer frequency, TF over GST control) with ETV3L; 1.21 fold enrichment (6-mer frequency, TF over GST control) with ETS2; 1.17 fold enrichment (6-mer frequency, TF over GST control) with SPDEF; 1.13 fold enrichment (6-mer frequency, TF over GST control) with ETV7; 1.15 fold enrichment (6-mer frequency, TF over GST control) with ELF5. Moreover, the binding signal with ETV3 was 1.07 fold enrichment (6-mer frequency, TF over GST control); with ETV6, 1.07 fold enrichment (6-mer frequency, TF over GST control).

AGTGTT: the binding signal with ERF is 1.13 fold enrichment (6-mer frequency, TF over GST control); in the assay with ETV3L, 1.1 fold enrichment (6-mer frequency, TF over GST control); in the assay with ETS2 it was 1.1 fold enrichment (6-mer frequency, TF over GST control); with SPDEF, 1.13 fold enrichment (6-mer frequency, TF over GST control); in the assay with ETV7, 1.14 fold enrichment (6-mer frequency, TF over GST control); with ELF5, 1.3 fold enrichment (6-mer frequency, TF over GST control). Also, the binding signal in the assay with ETV3 is 1.08 fold enrichment (6-mer frequency, TF over GST control); in the assay with ETV6 it was 1.11 fold enrichment (6-mer frequency, TF over GST control).

GGAAAC: the binding signal in the assay with ERF was 1.19 fold enrichment (6-mer frequency, TF over GST control); in the assay with ETV3L, 1.32 fold enrichment (6-mer frequency, TF over GST control); in the assay with ETS2, 1.3 fold enrichment (6-mer frequency, TF over GST control); with SPDEF, 1.29 fold enrichment (6-mer frequency, TF over GST control); with ETV7, 1.34 fold enrichment (6-mer frequency, TF over GST control); in the assay with ELF5 it was 1.7 fold enrichment (6-mer frequency, TF over GST control). The binding signal was 1.42 fold enrichment (6-mer frequency, TF over GST control) with ETV3 and 1.66 fold enrichment (6-mer frequency, TF over GST control) with ETV6.

Regarding CCTGGT, the binding signal is 1.37 fold enrichment (6-mer frequency, TF over GST control) with ERF; 1.53 fold enrichment (6-mer frequency, TF over GST control) in the assay with ETV3L; 1.43 fold enrichment (6-mer frequency, TF over GST control) with ETS2; 1.69 fold enrichment (6-mer frequency, TF over GST control) with SPDEF; 1.31 fold enrichment (6-mer frequency, TF over GST control) in the assay with ETV7; 1.58 fold enrichment (6-mer frequency, TF over GST control) in the assay with ELF5. The binding signal in the assay with ETV3 was 1.49 fold enrichment (6-mer frequency, TF over GST control); with ETV6 it was 1.4 fold enrichment (6-mer frequency, TF over GST control).

For ATTAGG, the binding signal with ERF is 1.26 fold enrichment (6-mer frequency, TF over GST control); with ETV3L, 1.12 fold enrichment (6-mer frequency, TF over GST control); with ETS2, 1.06 fold enrichment (6-mer frequency, TF over GST control); with SPDEF it was 1.11 fold enrichment (6-mer frequency, TF over GST control); with ETV7, 1.15 fold enrichment (6-mer frequency, TF over GST control); with ELF5 it was 1.12 fold enrichment (6-mer frequency, TF over GST control). The binding signal with ETV3 was 1.06 fold enrichment (6-mer frequency, TF over GST control); with ETV6, 1.09 fold enrichment (6-mer frequency, TF over GST control).

Regarding TCCGTT, the binding signal with ERF was 1.53 fold enrichment (6-mer frequency, TF over GST control); with ETV3L it was 1.46 fold enrichment (6-mer frequency, TF over GST control); with ETS2, 1.54 fold enrichment (6-mer frequency, TF over GST control); with SPDEF, 1.74 fold enrichment (6-mer frequency, TF over GST control); with ETV7 it was 1.41 fold enrichment (6-mer frequency, TF over GST control); in the assay with ELF5, 1.66 fold enrichment (6-mer frequency, TF over GST control). For the same sequence, the binding signal with ETV3 is 1.58 fold enrichment (6-mer frequency, TF over GST control); with ETV6 it was 1.49 fold enrichment (6-mer frequency, TF over GST control).

Regarding TACAAA, the binding signal is 1.1 fold enrichment (6-mer frequency, TF over GST control) with ERF; 1.03 fold enrichment (6-mer frequency, TF over GST control) with ETV3L; 1.17 fold enrichment (6-mer frequency, TF over GST control) with ETS2; 1.14 fold enrichment (6-mer frequency, TF over GST control) with SPDEF; 1.11 fold enrichment (6-mer frequency, TF over GST control) in the assay with ETV7; 1.13 fold enrichment (6-mer frequency, TF over GST control) with ELF5. Besides, the binding signal with ETV3 was 1.08 fold enrichment (6-mer frequency, TF over GST control); in the assay with ETV6, 1.16 fold enrichment (6-mer frequency, TF over GST control).

CTCGTG: the binding signal in the assay with ERF is 1.12 fold enrichment (6-mer frequency, TF over GST control); with ETV3L, 1.01 fold enrichment (6-mer frequency, TF over GST control); with ETS2, 1.13 fold enrichment (6-mer frequency, TF over GST control); with SPDEF, 1.07 fold enrichment (6-mer frequency, TF over GST control); with ETV7, 1.12 fold enrichment (6-mer frequency, TF over GST control); with ELF5 it was 1.11 fold enrichment (6-mer frequency, TF over GST control). In addition, the binding signal was 1.08 fold enrichment (6-mer frequency, TF over GST control) with ETV3 and 1.02 fold enrichment (6-mer frequency, TF over GST control) with ETV6.
